Data from PubChem BioAssay (NCI).
This is part of a sample that, as a whole, favours compounds with a hit. Of some 83,000 tested, about 20% had one in any assay.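 Plates (96-well) were seeded with cells, treated with compound at one concentration, and incubated for 48 hours before percent growth was determined.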 A number with no mark means an inactive call. Activity calls are given as the source filed them. The calls were made as follows: active = growth percent below 10; inactive = the rest.

What was measured:
Assay in all cases: NCI-60 one-dose screen, 48 h (100 = growth as untreated, 0 = no growth, -100 = all killed)
Conditions in all cases: 10 µM unless noted
DU-145 prostate = test system: DU-145 prostate
K-562 leukemia = test system: K-562 leukemia
MALME-3M melanoma = test system: MALME-3M melanoma
MDA-MB-231 breast = test system: MDA-MB-231 breast
RXF 393 renal = test system: RXF 393 renal
SF-268 CNS = test system: SF-268 CNS
SF-295 CNS = test system: SF-295 CNS
SF-539 CNS = test system: SF-539 CNS
UACC-257 melanoma = test system: UACC-257 melanoma
M14 melanoma = test system: M14 melanoma
HCT-15 colon = test system: HCT-15 colon
HT29 colon = test system: HT29 colon
SNB-75 CNS = test system: SNB-75 CNS
SNB-19 CNS = test system: SNB-19 CNS
U251 CNS = test system: U251 CNS
PC-3 prostate = test system: PC-3 prostate
SK-MEL-5 melanoma = test system: SK-MEL-5 melanoma
UACC-62 melanoma = test system: UACC-62 melanoma
LOX IMVI melanoma = test system: LOX IMVI melanoma
SK-MEL-28 melanoma = test system: SK-MEL-28 melanoma

| SMILES | growth (DU-145 prostate) | growth (K-562 leukemia) | growth (MALME-3M melanoma) | growth (MDA-MB-231 breast) | growth (RXF 393 renal) | growth (SF-268 CNS) | growth (SF-295 CNS) | growth (SF-539 CNS) | growth (UACC-257 melanoma) | growth (M14 melanoma) | growth (HCT-15 colon) | growth (HT29 colon) | growth (SNB-75 CNS) | growth (SNB-19 CNS) | growth (U251 CNS) | growth (PC-3 prostate) | growth (SK-MEL-5 melanoma) | growth (UACC-62 melanoma) | growth (LOX IMVI melanoma) | growth (SK-MEL-28 melanoma) |
| --- | --- | --- | --- | --- | --- | --- | --- | --- | --- | --- | --- | --- | --- | --- | --- | --- | --- | --- | --- | --- |
| c1cc2ccc3cc2cc1CNCCOCCNCc1ccc2ccc(cc2c1)CNCCOCCNC3 | -29.3% (active) | 6.81% (active) | -64.5% (active) | -53.8% (active) | -40.1% (active) | -55.5% (active) | 14.5% | -53.4% (active) | 25.5% | 89.6% | 96.7% | -34.3% (active) | -98.7% (active) | -21.8% (active) | -20.4% (active) | -38.1% (active) | 1.54% (active) | -52.8% (active) | -25.3% (active) | – |
| Cn1c(I)c(C#C[Si](C)(C)C)c(=O)n(C(=O)c2ccccc2)c1=O | 0.184% (active) | -95.2% (active) | -10.3% (active) | 64.2% | -81.5% (active) | -18% (active) | 87.9% | 69.4% | -20.8% (active) | -54.7% (active) | 6.55% (active) | 1.95% (active) | 52.2% | 95.8% | 24.8% | -56.8% (active) | 55.1% | 69.9% | -90.4% (active) | – |
| O=C(c1ccc(Nc2nccc(NCCCCNc3ccnc4cc(Cl)ccc34)n2)cc1)N1CCCCC1 | 51.6% | -25.3% (active) | -78.6% (active) | -9.32% (active) | 46.9% | 34.2% | 1.19% (active) | -73.7% (active) | -50.8% (active) | -69% (active) | 11.2% | -11.3% (active) | -23.5% (active) | 24.7% | -31.6% (active) | 28.7% | -92.3% (active) | -23% (active) | -83.2% (active) | -52.5% (active) |
| COc1cc(C(=O)/C=C/c2c(-c3ccc(F)cc3)nc3sc(C)cn23)cc(OC)c1OC | 39.2% | 7.75% (active) | 6.76% (active) | 38.2% | 44.2% | 40.4% | 32.4% | 57.7% | 21.4% | 32.3% | 35.5% | 41.5% | 50.1% | 66.5% | 32.9% | 10.7% | -88.8% (active) | 23.1% | 25.1% | – |
| COc1cc(C2NC(=O)c3ccccc3N2)ccc1OCCCCCOc1c(OC)cc(C2=NOC(c3cc(OC)c(OC)c(OC)c3)C2)cc1OC (configuration not stated) | 118% | 59.7% | 53.9% | 82.5% | 104% | 67.4% | 24.9% | 83.2% | 44% | 84.3% | 73% | 94.2% | 101% | 80.2% | 84.2% | 36.8% | -2.4% (active) | 53.3% | 61% | – |
| CCC1(C2CCCC2)NC(=O)NC1=O (configuration not stated) | 101% | 102% | 97.5% | 95.6% | 97.2% | 95.8% | 111% | 86.3% | 105% | 102% | 92.3% | 94.6% | 93.9% | 98.5% | 106% | 101% | 101% | 99.7% | 79.7% | – |
| COc1cc(/C=C/C(=O)c2ccc(Nc3nc(Nc4ccc(F)cc4)nc(Nc4ccc(Cl)cc4)n3)cc2)cc(OC)c1OC | 68.5% | 35.8% | 56.2% | 62.6% | -31.1% (active) | 74.8% | 369% | 67.7% | 102% | 65.6% | 55% | 3.82% (active) | 0.259% (active) | 101% | 27.5% | 21.4% | 33.5% | 56.5% | 37.3% | -32.9% (active) |
| N#CC1=C(/N=C/c2ccccc2)Oc2c(ccc3ccccc23)C1c1ccccc1 (configuration not stated) | 17.6% | 12.2% | 49.2% | 19% | 18% | 30.8% | 3.77% (active) | 1.25% (active) | 53.6% | 4.85% (active) | 16.6% | 4.48% (active) | 10.1% | 24.4% | 16.9% | 8.32% (active) | -3.14% (active) | 15.7% | 23.9% | – |
| c1csc(-c2c3ccc(=[N+]4CCCCC4)cc-3oc3cc(N4CCCCC4)ccc23)c1 | -96.6% (active) | -29.5% (active) | -58.8% (active) | -50.9% (active) | -97% (active) | -88.8% (active) | -53.7% (active) | -91.3% (active) | -69.8% (active) | -87.8% (active) | -70% (active) | -74.2% (active) | -47.4% (active) | -87.6% (active) | -71.7% (active) | -65.7% (active) | -90.5% (active) | -76.1% (active) | -76.2% (active) | – |
| O=c1[nH][n+](-c2ccc(Cl)cc2)no1 | 59.7% | 10.4% | 84.7% | 70.7% | 121% | 47.7% | 34.5% | 66.7% | 64.9% | 81.5% | 34.5% | 95% | 74.4% | 91.3% | 83.2% | 72% | 96.1% | 5.96% (active) | 28.4% | – |
| CN1C(=O)N(C)C2C1NN=c1s/c(=C\c3ccccc3)c(=O)n12 (configuration not stated) | 55% | 20.3% | 51.3% | 68.9% | 54.7% | 57.8% | 34% | 45.1% | 54% | 31% | 27.1% | 77.8% | 11.5% | 45.4% | 42.1% | 28.2% | 41% | 42.2% | 44.6% | – |
| N#C/C(=C/C=C/c1cccc(Cl)c1)S(=O)c1ccccc1 (configuration not stated) | -92.6% (active) | 2.14% (active) | -41.5% (active) | -57.6% (active) | -87.6% (active) | -59.2% (active) | -28.9% (active) | -50.3% (active) | -46.8% (active) | -52.6% (active) | -69.4% (active) | -35.9% (active) | -28% (active) | -53% (active) | -89.6% (active) | -55.5% (active) | -70.5% (active) | -74.2% (active) | -85.3% (active) | – |
| N#CC1=C(c2ccc(Br)cc2)NC(SCC(=O)c2ccc(Br)cc2)NC1=O (configuration not stated) | 108% | 91.1% | 105% | 105% | 108% | 98.9% | 101% | 96.2% | 103% | 100% | 103% | 105% | 98.7% | 110% | 108% | 92.4% | 110% | 109% | 106% | – |
| COc1ccc(NC(=O)c2nc(-c3cc(OC)c(OC)c(OC)c3)n(-c3cccc4ccccc34)n2)cc1OC | 70.4% | 35.4% | 52.8% | 27% | 66.1% | 58.6% | 52.6% | 35% | 57.5% | 48% | 14.5% | 30% | 24.4% | 52.3% | 52.4% | 39.8% | 32.4% | 31% | 25.2% | – |
| CC(=O)OC1CCC2(C)C(=CC3C4CCC(=O)C4(C)CCC32)C1 (configuration not stated) | 101% | 95% | 112% | 98.2% | 115% | 96% | 95.5% | 99.1% | 110% | 98% | 98.2% | 99.7% | 83.8% | 98.6% | 98.5% | 101% | 105% | 101% | 100% | 102% |
| CCN(CC)CCCNc1ccc(Nc2ccc(OC)cc2)cc1 | 90.7% | 34.1% | 104% | 34.6% | 90.5% | 77.5% | 120% | 98.6% | 87.4% | 94.7% | 105% | 67.5% | 80% | 102% | 79.8% | 55.3% | 91.2% | 95.8% | 86.4% | – |
